Screens (PubChem BioAssay)
JMJD2A Tudor = inhibitors of human JMJD2A Tudor domain; 390,000 tested, 4.4% active; AID 504339; AlphaScreen JMJD2A-Tudor / H3K4me3 peptide binding; O75164; Potency, µM (highest dose often 114 µM), for inactives: at the top dose activity change, negative = inhibition, usual class: inhibitors; further: on the % scale 0 is the no-effect control and ±100 the full control effect; nearly all actives have a fitted effect of over 50% in size
G9a block = blocks human histone lysine methyltransferase G9a. Q96KQ7. G9a H3K9 monomethylation, AlphaScreen, 2 h. Potency, µM (titrated, usually from 102 µM), without a hit: top-dose activity, negative = inhibition, hits mostly inhibitors. 350,000 tested, 8.8% active. AID 504332; further: on the % scale 0 is the no-effect control and ±100 the full control effect; nearly all actives have a fitted effect of over 75% in size
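AlphaScreen read-out: biotin-H3K9 peptide (500 nM) methylation by 20 nM enzyme with 20 uM SAM, 2 h at room temperature after 15 min compound preincubation; anti-monomethyl H3K9 antibody plus donor/acceptor beads, 10 min dark.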
BAZ2B inh = blocks human BAZ2B; AID 504333; Potency, µM (doses to about 114 µM), without a hit: top-dose activity change, negative = inhibition, actives largely listed as inhibitors; AlphaScreen BAZ2B-H3K14Ac peptide displacement; Q9UIF8; 360,000 tested, 4.4% active; further: on the % scale 0 is the no-effect control and ±100 the full control effect; nearly all actives have a fitted effect of over 60% in size
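AlphaScreen displacement of biotin-H3(5-23)K14Ac peptide (50 nM final) from BAZ2B (50 nM final) in PBS pH 7.4, 0.01% Tween-20; complex preformed 30 min RT, then compounds (top 110 uM) 30 min RT, beads 20 min dark.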
ALOX12 inh = blocks human arachidonate 12S-lipoxygenase; purified 12hLO, xylenol orange hydroperoxide absorbance; Potency, µM (highest dose often 108 µM), for the others: at the top dose activity change, negative = inhibition, most hits filed as inhibitors; 580,000 tested, 1.1% active; AID 1671190; further: on the % scale 0 is the no-effect control and ±100 the full control effect
Target sequence (P18054 whole entry, looked up): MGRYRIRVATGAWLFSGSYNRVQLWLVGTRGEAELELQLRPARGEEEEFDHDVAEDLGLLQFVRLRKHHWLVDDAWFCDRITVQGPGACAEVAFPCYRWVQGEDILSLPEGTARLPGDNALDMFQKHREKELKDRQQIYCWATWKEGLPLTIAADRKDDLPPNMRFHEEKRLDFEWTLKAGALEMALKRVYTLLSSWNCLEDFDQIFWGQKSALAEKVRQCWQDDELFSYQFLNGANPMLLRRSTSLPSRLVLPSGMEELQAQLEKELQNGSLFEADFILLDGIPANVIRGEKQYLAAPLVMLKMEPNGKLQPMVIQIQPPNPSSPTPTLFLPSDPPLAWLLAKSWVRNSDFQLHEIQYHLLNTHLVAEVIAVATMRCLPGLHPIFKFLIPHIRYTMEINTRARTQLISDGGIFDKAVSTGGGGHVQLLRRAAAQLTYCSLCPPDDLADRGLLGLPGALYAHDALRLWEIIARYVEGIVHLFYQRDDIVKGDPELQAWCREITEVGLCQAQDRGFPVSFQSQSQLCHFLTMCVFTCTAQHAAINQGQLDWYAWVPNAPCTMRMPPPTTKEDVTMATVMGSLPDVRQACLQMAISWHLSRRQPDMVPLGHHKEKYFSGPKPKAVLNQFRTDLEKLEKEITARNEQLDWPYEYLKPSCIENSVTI
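Hydroperoxide product was detected by ferrous iron/xylenol orange as the 573 to 405 nm absorbance ratio. Arachidonic acid at 40 uM (final) was turned over for 30 min at room temperature by 150 nM human 12hLO, pH 7.0 Hepes buffer, after 15 min compound preincubation.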
HP1b binding inh = blocks HP1-beta chromodomain binding to methylated histone tails | 390,000 tested, 0.56% active | Potency, µM (series often up to 114 µM), without a hit: at the highest dose activity change, negative = inhibition, most hits filed as inhibitors | AlphaScreen HP1-beta / biotin-H3K9me3 peptide binding | AID 540317; further: nearly all actives have a fitted effect of over 70% in size
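Compound inhibition of the preformed complex between 50 nM HP1-beta and 50 nM biotinylated H3K9me3 peptide was read by AlphaScreen. Buffer was PBS pH 7.4 with 0.01% Tween-20. Incubations ran 30 min at room temperature, with 10 ug/mL donor/acceptor beads.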
PLK1 PBD block = inhibitors of human PLK1 polo-box domain binding | P53350 | Plk1 PBD binding of FITC phosphopeptide, fluorescence polarization | Potency, µM, without a hit: max response, negative = inhibition, actives largely listed as inhibitors | 360,000 tested, 2.8% active | AID 720504; further: series mostly up to about 57 µM; on the % scale 0 is the no-effect control and ±100 the full control effect; nearly all actives have a fitted effect of over 65% in size
The depositor's hits bear a star; [ ] = remark or other dose. Shown are actives, neighbours in structure and some others; about 9% of the full set was active somewhere. The call rests on the fitted dose curve; in most records, active means well fitted curve in the direction sought with a large enough effect; inconclusive means small, poorly fitted or top-dose-only effect, or another doubt; inactive means no such curve, though single readings can be large; an effect the other way counts as inactive or inconclusive. Potency means the concentration at half of the fitted maximal effect.

`O=C(CCc1ccccc1Cl)Nc1cc(S(=O)(=O)N2CCOCC2)ccc1N1CCCC1` gave JMJD2A Tudor -19.6%, ALOX12 inh 2.8%, HP1b binding inh 34.9% and PLK1 PBD block 4.3%.
CCn1c(SCC(=O)N2c3ccccc3Sc3ccccc32)nnc1-c1ccco1 was read as JMJD2A Tudor inconclusive, G9a block 6.31µM*, BAZ2B inh inconclusive, ALOX12 inh inconclusive, HP1b binding inh -7.4% and PLK1 PBD block -6.2%.
For O=C(CSc1nnc(Cn2c(=O)sc3ccccc32)n1-c1ccccc1)Nc1nccs1 the results were JMJD2A Tudor -16.2%, G9a block 35.5µM*, BAZ2B inh -8.6%, ALOX12 inh -4.7%[57.4 µM], HP1b binding inh 50.3% and PLK1 PBD block -17.6%.
For COC(=O)c1ccc(C2c3c(oc4ccccc4c3=O)C(=O)N2CCCN2CCOCC2)cc1 (configuration not stated) the results were JMJD2A Tudor -12.0%, G9a block 35.5µM*, BAZ2B inh -2.9%, ALOX12 inh inconclusive, HP1b binding inh 45.7% and PLK1 PBD block inconclusive.
For O=C1C(=Cc2ccco2)C(=O)c2ccccc21 the results were JMJD2A Tudor inconclusive, G9a block 12.6µM*, BAZ2B inh inconclusive, ALOX12 inh -61.2%, HP1b binding inh -15.6% and PLK1 PBD block inconclusive.
For COc1ccc(OCc2nc3c4c(ncn3n2)-c2ccccc2CC42CCCC2)cc1 the results were JMJD2A Tudor 4.8%, G9a block 17.3%[59 µM], BAZ2B inh 4.9%, ALOX12 inh -5.6%, HP1b binding inh 31.2% and PLK1 PBD block -2.1%.
For Cc1cc(C(=O)CCC(=O)N2CCN(S(=O)(=O)c3cccs3)CC2)c(C)s1 the results were JMJD2A Tudor -14.4%, G9a block -13.1%, BAZ2B inh 0.5%, ALOX12 inh inconclusive, HP1b binding inh 12.4% and PLK1 PBD block -2.8%.
Screening O=[N+]([O-])c1cc(Cl)ccc1Sc1cccc2cccnc12 returned JMJD2A Tudor -35.7%, G9a block inconclusive, BAZ2B inh inconclusive, ALOX12 inh -16.0%, HP1b binding inh 6.0% and PLK1 PBD block -17.1%.
For CC(C)(C)c1cn(-c2ccc(F)cc2)c(=S)[nH]1 the results were JMJD2A Tudor 25.1µM*, G9a block 1.41µM*, BAZ2B inh -6.7%, ALOX12 inh -19.0%, HP1b binding inh 23.4% and PLK1 PBD block -14.1%.
CCc1cccc(C)c1NC(=O)CNCc1ccccc1 was read as JMJD2A Tudor 8.91µM*, G9a block 17.8µM*, BAZ2B inh 56.5%, ALOX12 inh -13.1%, HP1b binding inh inconclusive and PLK1 PBD block 0.0%.
Screening CCCC(=O)C1=C(O)C(C(=O)OC)C(C)(C)CC1=Nc1ccc(OC)cc1 (configuration not stated) returned JMJD2A Tudor 2.1%, G9a block -5.6%, BAZ2B inh -10.6%, ALOX12 inh -13.3%, HP1b binding inh 30.1% and PLK1 PBD block -17.2%.
`CCOC(=O)N1CCN(CC(O)COCC2=CCC3CC2C3(C)C)CC1` (configuration not stated) gave JMJD2A Tudor 3.55µM*, BAZ2B inh 50.1µM*, ALOX12 inh inconclusive, HP1b binding inh inconclusive and PLK1 PBD block -9.1%.
For COc1ccc2cc(S(=O)(=O)N3CCOCC3)ccc2c1 the results were JMJD2A Tudor -1.4%, G9a block -15.1%[59 µM], BAZ2B inh -5.2%, ALOX12 inh 0.0%, HP1b binding inh 41.8% and PLK1 PBD block -5.9%.
Cc1nc2c(-c3ccccc3)c(C)nn2c(C)c1CCC(=O)NC(C)c1ccccc1 (configuration not stated) was read as JMJD2A Tudor 8.8%, G9a block 5.6%[59 µM], BAZ2B inh -3.0%, ALOX12 inh 0.0% and HP1b binding inh 49.9%.
COc1ccc(S(=O)(=O)N2CCN(c3ncccn3)CC2)cc1OC was read as JMJD2A Tudor -0.7%, G9a block 10.3%[0.501 µM], BAZ2B inh 6.3%, ALOX12 inh 35.5µM*, HP1b binding inh 18.2% and PLK1 PBD block -5.1%.
For CCC1CN(CC(=O)NC(c2ccccn2)C(F)(F)F)Cc2cc(OC)ccc2O1 (configuration not stated) the results were ALOX12 inh 4.3%.
`Cn1nc(C(=O)Nc2ccc(Cl)c(S(=O)(=O)N3CCOCC3)c2)c2ccccc2c1=O` gave JMJD2A Tudor -20.8%, G9a block 6.3%[12.7 µM], BAZ2B inh 2.9%, ALOX12 inh inactive, HP1b binding inh 29.9% and PLK1 PBD block 2.1%.
CCC(C)[C@H]1CNC(=O)C(=O)N1CCCCC1CCCCC1 (some centres not stated) was read as ALOX12 inh 9.4% and PLK1 PBD block -16.8%.
For Cc1cccc(NC(=O)CCN2CCN(C/C=C/c3ccccc3)CC2)c1 the results were JMJD2A Tudor -32.3%, G9a block -27.3%[12.7 µM], BAZ2B inh -19.8%, ALOX12 inh 12.5%, HP1b binding inh 7.4% and PLK1 PBD block -7.0%.
For Cc1ccc[n+](CC(=O)c2ccc(NC(=O)c3ccccc3)cc2)c1 the results were JMJD2A Tudor -7.6%, G9a block -5.9%, BAZ2B inh -4.4%, ALOX12 inh -1.4%, HP1b binding inh 38.0% and PLK1 PBD block -7.0%.
For COc1cccc(/C=N/N2C(=O)NC3(CCCCC3)C2=O)c1O the results were JMJD2A Tudor -26.9%, G9a block 15.8µM*, BAZ2B inh 3.1%, ALOX12 inh inconclusive, HP1b binding inh 16.7% and PLK1 PBD block -3.3%.
Cc1nc2nc(SCC(=O)NC3CCCC3)nn2c(C)c1Cc1cccc(Cl)c1 was read as ALOX12 inh 4.8%.
Cn1cnc2nc[nH]c2c1=S was read as JMJD2A Tudor 3.55µM*, ALOX12 inh -26.4%, HP1b binding inh 12.0% and PLK1 PBD block 0.8%.
Screening Cc1cc(C)nc(NC(=O)c2c(C(=O)O)noc2C)n1 returned JMJD2A Tudor -3.5%, G9a block inconclusive, BAZ2B inh inconclusive, ALOX12 inh -16.9%, HP1b binding inh 43.6% and PLK1 PBD block -4.7%.
Screening Fc1ccc(Nc2ncnc3ccccc23)cc1 returned JMJD2A Tudor -6.1%, G9a block 56.2µM*, BAZ2B inh -33.4%, ALOX12 inh inconclusive, HP1b binding inh 34.5% and PLK1 PBD block 6.5%.
Screening COc1cc(/C=N/NC(=O)CCN2CCCCC2)ccc1O returned JMJD2A Tudor -3.0%[11.4 µM], G9a block inconclusive, BAZ2B inh -3.5%, ALOX12 inh -11.3%, HP1b binding inh 27.9% and PLK1 PBD block inconclusive.
Screening O=C(O)CCN1C(=O)/C(=C\c2cccc(OCc3ccccc3)c2)SC1=S returned JMJD2A Tudor -34.0%, G9a block inconclusive, BAZ2B inh -38.3%, ALOX12 inh -27.5%, HP1b binding inh -15.1% and PLK1 PBD block 18.9µM*.
